We go through 18 molecules from PubChem BioAssay.

Experiment [1] can be described thus: antimalarial activity against Dd2 strain (AID 2302;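 active = growth inhibition above 50% at the single 2 µM test dose, taken to imply half-maximal potency below 2 µM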;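 also: 0% = DMSO untreated growth and 100% = chloroquine plus artemisinin killed control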). The note with it: P. falciparum Dd2 in RBCs, LDH growth readout, 72 h; at 2 µM; hits give high values.
The nature of experiment [2]: HepG2 cytotoxicity, primary screen, cytotoxicity control for P. falciparum antimalarial project, cell-based, ATP luminescence (AID 2303;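 active = inhibition above 50%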;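 also: 0% = DMSO wells and 100% = digitonin-killed cells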). The note with it: HepG2 viability, 24-48 h, at 10 µM, hits give high values.
Experiment [3] addresses L-lactate dehydrogenase (Plasmodium falciparum (isolate CDC / Honduras)) (UniProt Q27743). Description: PfLDH activity inhibition – cell lysate, 3D7 strain, counter-screen for P. falciparum growth inhibition project (AID 2304).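 Also: 0% = vehicle and 100% = reference inhibitor.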 The note with it: P. falciparum 3D7 crude extract, LDH APAD/NBT absorbance; at 2 µM; hits give high values. In general terms: A counterscreen serves to expose hits that act by an unwanted route or on another target.

Experiment [4] in a line: inhibition of 3D7 malaria parasite growth – strain 3D7 (AID 2306).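 Also: 0% = DMSO wells and 100% = chloroquine plus artemisinin control wells.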 The note with it: P. falciparum 3D7 erythrocytic growth, LDH absorbance, 72 h; at 2 µM; hits give high values.
For experiment [5], the target named is Calcium-dependent protein kinase 1 (Plasmodium falciparum (isolate 3D7)) (UniProt P62344). Description: PfCDPK1 kinase inhibitors, biochemical, TCAMS library (AID 1159585; cut-off not given, nearly all actives have IC50 up to about 0.98 µM;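 also: inhibitors leave more ATP so luminescence rises with inhibition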). The note with it: recombinant PfCDPK1, Kinase-Glo ATP depletion luminescence. In general terms: Kinase-Glo reads ATP consumption through a luciferase reaction.
Experiment [6] deals with Plasmodium falciparum protein kinase 6 (PK6, PF3D7_1337100) (UniProt Q8IDW1). Description: PfPK6 kinase inhibitors, biochemical, TCAMS library (AID 1159586). The note with it: recombinant PfPK6, Kinase-Glo ATP depletion luminescence.
Experiment [7] addresses Protein kinase 7 (PK7), Plasmodium falciparum 3D7 (PF3D7_0213400) (UniProt Q7YTF7). Put plainly: inhibition of Plasmodium PK7 catalytic activity – biochemical, TCAMS antimalarial set, Kinase-Glo luminescence (AID 1159587). The note with it: recombinant PfPK7, Kinase-Glo ATP depletion luminescence.
Experiment [8] addresses Calcium-dependent protein kinase 4 (Plasmodium falciparum (isolate 3D7)) (UniProt Q8IBS5). Put plainly: PfCDPK4 kinase inhibitors, biochemical, TCAMS library (AID 1159588; cut-off not given, nearly all actives have IC50 up to about 0.91 µM). The note with it: recombinant PfCDPK4, Kinase-Glo ATP depletion luminescence.

The structures appear in SMILES notation. Values without a mark were called inactive. For part of these data: Measured potencies and affinities stand elsewhere. The source made the active and inactive calls. Unless noted, no rule for the calls is given here.

A word on the inhibition: it is the change of the read-out against control, counted positive when it falls.

Chain of Calcium-dependent protein kinase 1 (Plasmodium falciparum (isolate 3D7)) (P62344 whole entry, looked up): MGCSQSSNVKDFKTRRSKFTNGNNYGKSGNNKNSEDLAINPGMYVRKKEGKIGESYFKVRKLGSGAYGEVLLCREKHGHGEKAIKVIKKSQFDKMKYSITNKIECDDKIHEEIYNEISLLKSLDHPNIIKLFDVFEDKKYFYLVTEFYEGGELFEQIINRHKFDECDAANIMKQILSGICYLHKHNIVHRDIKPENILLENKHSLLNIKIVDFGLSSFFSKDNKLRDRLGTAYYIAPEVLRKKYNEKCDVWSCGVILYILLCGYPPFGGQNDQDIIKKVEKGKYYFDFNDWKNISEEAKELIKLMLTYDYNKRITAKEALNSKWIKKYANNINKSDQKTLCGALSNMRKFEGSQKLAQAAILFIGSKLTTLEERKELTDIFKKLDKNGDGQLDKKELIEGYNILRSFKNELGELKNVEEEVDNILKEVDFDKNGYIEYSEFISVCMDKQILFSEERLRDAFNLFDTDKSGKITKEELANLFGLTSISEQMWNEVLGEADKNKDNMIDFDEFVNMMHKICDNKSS
Chain of Protein kinase 7 (PK7), Plasmodium falciparum 3D7 (PF3D7_0213400) (Q7YTF7 1-343): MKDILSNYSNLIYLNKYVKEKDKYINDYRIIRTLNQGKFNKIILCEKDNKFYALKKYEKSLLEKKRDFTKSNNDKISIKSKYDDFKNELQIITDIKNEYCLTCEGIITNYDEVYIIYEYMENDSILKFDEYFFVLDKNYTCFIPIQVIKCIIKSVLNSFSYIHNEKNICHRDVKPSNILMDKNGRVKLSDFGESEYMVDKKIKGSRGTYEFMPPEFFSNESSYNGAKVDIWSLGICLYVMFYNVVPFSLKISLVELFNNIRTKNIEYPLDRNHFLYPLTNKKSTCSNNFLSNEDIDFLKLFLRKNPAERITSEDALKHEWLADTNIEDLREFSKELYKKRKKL
Chain of L-lactate dehydrogenase (Plasmodium falciparum (isolate CDC / Honduras)) (Q27743 whole entry, looked up): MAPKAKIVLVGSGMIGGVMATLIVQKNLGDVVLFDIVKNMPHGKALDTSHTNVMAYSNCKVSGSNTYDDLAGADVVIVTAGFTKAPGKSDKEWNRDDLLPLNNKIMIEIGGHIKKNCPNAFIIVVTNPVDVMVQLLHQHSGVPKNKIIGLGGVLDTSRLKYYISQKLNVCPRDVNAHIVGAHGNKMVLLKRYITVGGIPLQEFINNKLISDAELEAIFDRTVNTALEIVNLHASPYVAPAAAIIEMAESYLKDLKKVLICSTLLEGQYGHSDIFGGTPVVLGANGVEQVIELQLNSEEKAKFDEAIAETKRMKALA
Chain of Calcium-dependent protein kinase 4 (Plasmodium falciparum (isolate 3D7)) (Q8IBS5 whole entry, looked up): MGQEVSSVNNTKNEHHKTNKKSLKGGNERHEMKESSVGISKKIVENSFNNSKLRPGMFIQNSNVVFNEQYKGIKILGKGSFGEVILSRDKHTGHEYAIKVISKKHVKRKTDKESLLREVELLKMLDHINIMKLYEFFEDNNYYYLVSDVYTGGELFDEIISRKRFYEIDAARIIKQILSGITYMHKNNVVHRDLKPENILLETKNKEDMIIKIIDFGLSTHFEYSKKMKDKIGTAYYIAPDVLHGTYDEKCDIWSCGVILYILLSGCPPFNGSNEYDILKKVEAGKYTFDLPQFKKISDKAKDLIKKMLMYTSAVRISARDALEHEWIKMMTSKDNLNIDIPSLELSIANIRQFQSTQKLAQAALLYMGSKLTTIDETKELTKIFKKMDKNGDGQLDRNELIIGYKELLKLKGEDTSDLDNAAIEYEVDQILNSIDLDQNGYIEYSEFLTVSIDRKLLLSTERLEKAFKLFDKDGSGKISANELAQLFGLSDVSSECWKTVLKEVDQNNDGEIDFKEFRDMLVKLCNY
Chain of Plasmodium falciparum protein kinase 6 (PK6, PF3D7_1337100) (Q8IDW1 1-305): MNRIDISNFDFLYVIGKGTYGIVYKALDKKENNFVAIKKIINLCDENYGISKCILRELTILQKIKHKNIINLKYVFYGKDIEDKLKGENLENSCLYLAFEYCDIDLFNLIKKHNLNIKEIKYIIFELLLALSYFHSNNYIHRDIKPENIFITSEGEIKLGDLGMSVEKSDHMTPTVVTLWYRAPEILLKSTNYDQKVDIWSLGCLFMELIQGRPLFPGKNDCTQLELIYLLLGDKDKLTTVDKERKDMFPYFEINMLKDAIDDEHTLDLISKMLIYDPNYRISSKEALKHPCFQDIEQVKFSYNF

Turning to `O=C(/C=C/c1ccccc1O)NCCCCCN1CCC(c2c[nH]c3ccccc23)CC1`, the growth inhibition was 1% in experiment [1] and 95% (active) in experiment [4]. The values for the inhibition in experiment [2] and in experiment [3] were 7% and -5%, respectively. Moreover, the result in experiment [5], in experiment [6], in experiment [7] and in experiment [8] was inactive.
Take `COc1ccc(NC(=O)c2ccc(-c3ccc(-c4cccnc4)cc3)c(C)c2)cc1OCCN(C)C`: the growth inhibition in experiment [1] is 73% (active); in experiment [4], 99% (active). The figures for the inhibition in experiment [2] and in experiment [3] were 24% and 0%, respectively. The result in experiment [5], in experiment [6], in experiment [7] and in experiment [8] was inactive.
`Cc1ccc(NC(=S)N2CCCN(CCCCCNC(=O)/C=C/c3ccc(Cl)c(Cl)c3)CC2)cc1Cl`: the growth inhibition in experiment [1] was 5%; in experiment [4], 93% (active). In addition, the inhibition in experiment [2] is 14%; in experiment [3], 5%. The result in experiment [5], in experiment [6], in experiment [7] and in experiment [8] was inactive.
On to `CNc1ccc(CNCc2cccc(-c3ccc(-c4nc5ccccc5[nH]4)s3)c2)cc1`, for which the growth inhibition in experiment [1] is 77% (active); in experiment [4], 100% (active). The inhibition is 15% in experiment [2] and -3% in experiment [3]. Further, the result in experiment [5], in experiment [6], in experiment [7] and in experiment [8] was inactive.
Turning to `O=C(NC1CC1)c1ccc(N2CCC(c3ccccc3)CC2)nc1`, the growth inhibition was 92% (active) in experiment [1] and 93% (active) in experiment [4]. In addition, the inhibition in experiment [2] was 16%; in experiment [3], 1%. Besides, the result in experiment [5], in experiment [6], in experiment [7] and in experiment [8] was inactive.
Regarding `O=C(/C=C/c1ccc(Cl)c(Cl)c1)NCCCCCN1CCC(NC(=O)Nc2ccc(Cl)cc2Cl)CC1`, the growth inhibition is 33% in experiment [1] and 91% (active) in experiment [4]. The inhibition in experiment [2] is 96% (active); in experiment [3], -2%. The result in experiment [5], in experiment [6], in experiment [7] and in experiment [8] was inactive.
In the case of `Cc1nc2nc(N)nc(N)c2c(C)c1Cc1ccc(C#N)cc1`, the growth inhibition was 4% in experiment [1] and 96% (active) in experiment [4]. Besides, the inhibition in experiment [2] is 69% (active); in experiment [3] it was 1%. Besides, the outcome in experiment [5], in experiment [6], in experiment [7] and in experiment [8] was inactive.
With `O=C(O)Cc1ccc(-c2c[nH]c3ncc(-c4cccc5ncccc45)cc23)cc1`, the growth inhibition in experiment [1] is 0%; in experiment [4], 95% (active). For the same molecule, the figures for the inhibition in experiment [2] and in experiment [3] were 7% and 1%, respectively. In addition, the result in experiment [5], in experiment [6], in experiment [7] and in experiment [8] was inactive.
As for `CCCCCN1CCCC1CNS(=O)(=O)c1ccc(C(=O)Nc2ccc(C(F)(F)F)cc2)cc1` (centres undefined), the values for the growth inhibition in experiment [1] and in experiment [4] were -3% and 87% (active), respectively. Moreover, the inhibition is 19% in experiment [2] and -2% in experiment [3]. Further, the result in experiment [5], in experiment [6], in experiment [7] and in experiment [8] was inactive.
For the molecule `COc1cc2cc(Cc3cnc(N)nc3N)ccc2c(OC)c1OC`, the growth inhibition in experiment [1] is 2%; in experiment [4], 97% (active). The inhibition in experiment [2] is 1%; in experiment [3], 7%. Also, the result in experiment [5], in experiment [6], in experiment [7] and in experiment [8] was inactive.
With `CCN(CCS(C)(=O)=O)Cc1ccc(-c2ccc3ncnc(Nc4ccc(OCc5cccc(F)c5)c(Cl)c4)c3c2)o1`, the figures for the growth inhibition in experiment [1] and in experiment [4] were 63% (active) and 101% (active), respectively. The inhibition in experiment [2] was 5%; in experiment [3], -7%. Besides, the result in experiment [5], in experiment [6], in experiment [7] and in experiment [8] was inactive.
As to `CC(C)Sc1nncc(-c2cnnc(SC(C)C)n2)n1`, the growth inhibition in experiment [1] is 100% (active); in experiment [4], 101% (active). The inhibition in experiment [2] is -1%; in experiment [3], 2%. The outcome in experiment [5], in experiment [6], in experiment [7] and in experiment [8] was inactive.
On to `CC(=O)N/N=C/[C@H](CCc1ccccc1)NC(=O)[C@H](CC(C)C)NC(=O)c1cccc(OCCN2CCOCC2)c1`, for which the figures for the growth inhibition in experiment [1] and in experiment [4] were 78% (active) and 94% (active), respectively. In addition, the figures for the inhibition in experiment [2] and in experiment [3] were 13% and -6%, respectively. The result in experiment [5], in experiment [6], in experiment [7] and in experiment [8] was inactive.
Turning to `OC1CCCN(Cc2ccc(-c3cccc(-c4nc5ccc(F)cc5[nH]4)c3)cc2)C1` (centres undefined), the growth inhibition in experiment [1] was 49%; in experiment [4], 99% (active). Further, the inhibition was 28% in experiment [2] and -5% in experiment [3]. Also, the outcome in experiment [5], in experiment [6], in experiment [7] and in experiment [8] was inactive.
On to `Cc1cc(C2CCN(CCCCNC(=O)c3ccc(-c4ccc(C#N)cc4)cc3)CC2)c(C)cc1OCCO`, for which the growth inhibition was 68% (active) in experiment [1] and 96% (active) in experiment [4]. For the same molecule, the inhibition in experiment [2] is 20%; in experiment [3], 2%. The result in experiment [5], in experiment [6], in experiment [7] and in experiment [8] was inactive.
For `CCCn1c(Sc2ccc(C#N)c([N+](=O)[O-])c2)nnc1-c1ccc(N(C)C)cc1`, the growth inhibition in experiment [1] was 98% (active); in experiment [4], 97% (active). Besides, the inhibition in experiment [2] is 18%; in experiment [3] it was 7%. In addition, the result in experiment [5], in experiment [6], in experiment [7] and in experiment [8] was inactive.
As for `FC(F)(F)COc1c(CNCCCCCCNCc2ccc3ccccc3c2OCC(F)(F)F)ccc2ccccc12`, the growth inhibition in experiment [1] was 79% (active); in experiment [4], 101% (active). Also, the results for the inhibition in experiment [2] and in experiment [3] were 100% (active) and 6%, respectively. The result in experiment [5], in experiment [6], in experiment [7] and in experiment [8] was inactive.
With `COc1ccc(Nc2ncc3c(-c4cccc(NC(=O)CC(C)C)c4)c[nH]c3n2)cc1OC`, the growth inhibition is 71% (active) in experiment [1] and 101% (active) in experiment [4]. Moreover, the results for the inhibition in experiment [2] and in experiment [3] were 37% and 5%, respectively. The outcome in experiment [5], in experiment [6], in experiment [7] and in experiment [8] was inactive.
